22 molecules from PubChem BioAssay (NCI) can be followed below.

Each structure is given as a SMILES string. Several values for one entry are separate records, joined by “and”; a condition that tells them apart may be missing. Identical values can stand only once. The panel holds about 79,000 compounds, 15% with a hit somewhere; the sample as a whole holds those more often. Unmarked numbers belong to inactive results. Activity calls are given as the source filed them. Rule as the data show it: active = growth inhibition above about 70%; inactive = the rest. Where a SMILES comes first, the peptide text is derived from it. [ ]: non-standard residue; d: D form. The star is where a group is joined. ξ: configuration not given here. ξF = NC(Cc1ccccc1)C(=O)O; Cbz = O=C(OCc1ccccc1)*; Aib = CC(C)(N)C(=O)O

The nature of assay [1]: NCI Yeast Anticancer Drug Screen. Data for the rad50 strain (AID 155).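 Also: 0% = growth of vehicle-only cultures of the same strain.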 Particulars: S. cerevisiae rad50 strain growth inhibition, stronger effect = higher value; at 50.0 µM unless noted. Put shortly: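 A DNA repair-deficient yeast mutant serves as the test organism; compound-induced growth inhibition is calculated against vehicle-treated cells.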
The nature of assay [2]: NCI Yeast Anticancer Drug Screen. Data for the mec2-1 strain (AID 157). Particulars: S. cerevisiae mec2-1 strain, stronger effect = higher value; at 50.0 µM unless noted. Put shortly: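 Readout is yeast growth inhibition, normalised to vehicle-treated controls, in the mec2-1 strain exposed to compound.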
The nature of assay [3]: NCI Yeast Anticancer Drug Screen. Data for the sgs1 mgt1 strain (AID 161).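 Also: 0% = growth of cultures given vehicle only.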 Particulars: S. cerevisiae sgs1 mgt1 strain, stronger effect = higher value; at 50.0 µM unless noted. Put shortly: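 Yeast cells carrying a defined DNA-repair defect were exposed to test compounds. Growth inhibition was measured relative to vehicle-treated controls.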
A short description of assay [4]: NCI Yeast Anticancer Drug Screen. Data for the cln2 rad14 strain (AID 165).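 Also: 0% = growth equal to vehicle treated cultures.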 As to conditions: S. cerevisiae cln2 rad14 strain, stronger effect = higher value; at 50.0 µM unless noted. Put shortly:
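Relative to vehicle controls, growth inhibition of compound-treated cln2 rad14 yeast was recorded.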

Assay [5] in a line: NCI Yeast Anticancer Drug Screen. Data for the bub3 strain (AID 167). Particulars: S. cerevisiae bub3 mutant strain, stronger effect = higher value; at 50.0 µM unless noted. Put shortly: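 Inhibition values come from growth of compound-treated mutant yeast normalised to vehicle-treated controls.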
The nature of assay [6]: NCI Yeast Anticancer Drug Screen. Data for the mlh1 rad18 strain (AID 175). As to conditions: S. cerevisiae mlh1 rad18 strain growth inhibition, stronger effect = higher value; at 50.0 µM unless noted. Put shortly: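 Test agents were incubated with a yeast strain of defined genotype (DNA damage repair defect). Inhibition of growth was derived by comparison with vehicle-exposed cultures.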

As for `COC(=O)C(C)(C)NC(=O)C(Cc1ccccc1)NC(=O)C(C)(C)NC(=O)OCc1ccccc1` (configuration not stated) (Cbz-[Aib]-[ξF]-[Aib]-OMe), the growth inhibition is 18.9% in assay [1]; 4.8% in assay [2]; -6.2% in assay [3]; 23.1% in assay [4]; 12.4% in assay [5]; -1.2% in assay [6].
`O=C1OC(OC2CCCCC2)(c2ccccc2)c2ccccc21` (configuration not stated): the growth inhibition in assay [1] was -25.1%; in assay [2], -7.75%; in assay [3], -0.15%; in assay [4], -23.5%; in assay [5] it was -1.65%; in assay [6] it was -5.55%.
As for `N#CC1=C(N)OC(C2CC2)=C(C#N)C1c1ccco1` (configuration not stated), the growth inhibition in assay [1] was -9.75%; in assay [2] it was -14.1%; in assay [3] it was -11.1%; in assay [4], 4.45%; in assay [5], -24.8%; in assay [6], -11.9%.
On to `CCOC1=Nc2ccccc2C1(C)CCO` (configuration not stated), for which the growth inhibition is -45.5% in assay [1]; -13.2% in assay [2]; -23.1% in assay [3]; -62.2% in assay [4]; -5% in assay [5]; -4.3% in assay [6].
Take `CC(C)CCOC(=O)C(O)c1ccccc1` (configuration not stated): the growth inhibition in assay [1] was 15.6%; in assay [2] it was 2.8%; in assay [3] it was 0.4%; in assay [4], -22.2%; in assay [5], -25.7%; in assay [6] it was 8.45%.
Turning to `C/C(N)=N\O`, the growth inhibition in assay [1] was 20.1%; in assay [2] it was 4.1%; in assay [3] it was 2.45%; in assay [4], 9.85%; in assay [5], 0.1%; in assay [6] it was 1.65%.
`Cc1c(C(=O)CC(=O)C(=O)Nc2ccc(Cl)c(Cl)c2)[n+](=O)c2ccccc2n1[O-]`: the growth inhibition is 12.6% in assay [1]; 16.9% in assay [2]; -16.1% in assay [3]; 34.5% in assay [4]; 19.4% in assay [5]; 20.2% in assay [6].
Turning to `CN(C)CCNC(=O)Nc1cccc2ccccc12`, the growth inhibition is 16% in assay [1]; 8.35% in assay [2]; -0.8% in assay [3]; 16.6% in assay [4]; -6.5% in assay [5]; 2.25% in assay [6].
For `COC(=O)Cc1cc(C)n(C)c(=O)c1CN1C(=O)c2ccccc2C1=O`, the growth inhibition in assay [1] was 10.6%; in assay [2], -10.9%; in assay [3], 5.4%; in assay [4] it was 12.4%; in assay [5] it was -11.2%; in assay [6], 20.8%.
As for `COc1ccc(N2C(N)=C(C#N)C(C#N)(C#N)C2c2cccc([N+](=O)[O-])c2)cc1` (configuration not stated), the growth inhibition is 8.8% in assay [1]; -5.05% in assay [2]; -2.05% in assay [3]; 0.25% in assay [4]; -31.9% in assay [5]; 79.7% (active) in assay [6].
Regarding `O=S(=O)(c1ccccn1)c1nc2ccccc2s1`, the growth inhibition in assay [1] is -1.75%; in assay [2], 7.1%; in assay [3], -0.45%; in assay [4] it was 17.1%; in assay [5], -2.8%; in assay [6], 0.45%.
Consider `CC(=O)c1ccccc1OB(F)F`, for which the growth inhibition in assay [1] is 10.2%; in assay [2], -11.2%; in assay [3], 8.8%; in assay [4], -4.45%; in assay [5], 1.05%; in assay [6] it was -11.9%.
For the molecule `O=C(O)c1nc2cn1/C=C\C=NCC1=CN3C=CC=NC3(C(=O)O)N1C2` (configuration not stated), the growth inhibition in assay [1] was -14.6%; in assay [2], -2.95%; in assay [3], -12.4%; in assay [4], -43.2%; in assay [5], 1.05%; in assay [6], -18.9%.
As to `NC(=O)Nc1ccccc1-c1ccccc1`, the growth inhibition in assay [1] was -0.6%; in assay [2] it was -11.2%; in assay [3], 13.8%; in assay [4] it was -26.4%; in assay [5], -10.8%; in assay [6] it was 7.45%.
As to `CCCCOC/N=C(/N)NC#N`, the growth inhibition is 10.9% in assay [1]; 2.15% in assay [2]; -5.2% in assay [3]; 28.6% in assay [4]; -4.1% in assay [5]; 17.7% in assay [6].
Regarding `O/C(=C/c1ncnc2ccccc12)c1cccc(Cl)c1`, the growth inhibition in assay [1] is 12.5%; in assay [2], 4.4%; in assay [3], 22.8%; in assay [4], -11.4%; in assay [5] it was 14.7%; in assay [6], 15%.
In the case of `C=CCOC(=O)CC(=C)C(=O)O`, the growth inhibition was 18.9% in assay [1]; 31% in assay [2]; 15.8% in assay [3]; -24.8% in assay [4]; 6.2% in assay [5]; 7.55% in assay [6].
For the molecule `CC1C(=O)N(c2ccccc2)NC12CCCc1ccccc12` (configuration not stated), the growth inhibition in assay [1] was -15.2%; in assay [2], -7.3%; in assay [3] it was -34.8%; in assay [4], 16.6%; in assay [5] it was 25.1%; in assay [6], 27.6%.
In the case of `Cl`, the growth inhibition in assay [1] was -13.4% and -6.25%; in assay [2] it was -29.2% and 17.5%; in assay [3], -10.4% and 1.8%; in assay [4], -0.9% and 2.2%; in assay [5] it was -5.15% and -38%; in assay [6] it was -16% and -32.6%.
`COC(=O)CC1CCS(=O)(=O)C1` (configuration not stated): the growth inhibition in assay [1] was -6.6%; in assay [2] it was 6.35%; in assay [3], -5.7%; in assay [4], -37.4%; in assay [5] it was -4.4%; in assay [6], 0%.
With `Nc1ccc2c(O)cc(S(=O)(=O)O)cc2c1`, the growth inhibition in assay [1] is 39% and 26.9%; in assay [2], 5.1% and 0.25%; in assay [3] it was 4.5% and -20.9%; in assay [4], -29.1% and -73%; in assay [5] it was 19.6% and 4.85%; in assay [6], 3.7% and 10.4%.
`CCCCN=C(N)C(N)=NCCCC`: the growth inhibition is -13.8% in assay [1]; -4.65% in assay [2]; -5.7% in assay [3]; -28.3% in assay [4]; 0.5% in assay [5]; -18.7% in assay [6].
